Results filed as inconclusive are left out. Activity calls are given as the source filed them. Rule for the calls, unless noted: active = hit-call score of the fitted dose curve at least 0.9, where 1 is the maximum; inconclusive = response in the unintended direction; inactive = score below 0.9.
Experiments:
[1] = target: Thyroid hormone receptor alpha (Rattus norvegicus) + Thyroid hormone receptor beta (Rattus norvegicus) (UniProt P18113+P63059); experiment: TOX21_TR_LUC_GH3_Antagonist_Followup: Tox21 GH3 Thyroid Hormone Receptor Antagonism Luciferase Follow-Up Assay (AID 2283942)
In short: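 In a GH3 luciferase reporter line, test chemicals spanning 92 uM to 5nM final are co-incubated 24 h with 1.0 nM T3. Activity is expressed as relative luminescence units and analysed relative to DMSO.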

THRA (gene 7067) = THRA (gene 7067) (UniProt P10827); experiment: TOX21_TRA_COA_Antagonist_Followup_ratio: Tox21 Thyroid Hormone Receptor alpha Antagonism through Coactivator Recruitment Follow-Up Assay, Ratio (AID 2283953)
Chain of THRA (gene 7067) (P10827 whole entry, looked up, the tested form may be a part): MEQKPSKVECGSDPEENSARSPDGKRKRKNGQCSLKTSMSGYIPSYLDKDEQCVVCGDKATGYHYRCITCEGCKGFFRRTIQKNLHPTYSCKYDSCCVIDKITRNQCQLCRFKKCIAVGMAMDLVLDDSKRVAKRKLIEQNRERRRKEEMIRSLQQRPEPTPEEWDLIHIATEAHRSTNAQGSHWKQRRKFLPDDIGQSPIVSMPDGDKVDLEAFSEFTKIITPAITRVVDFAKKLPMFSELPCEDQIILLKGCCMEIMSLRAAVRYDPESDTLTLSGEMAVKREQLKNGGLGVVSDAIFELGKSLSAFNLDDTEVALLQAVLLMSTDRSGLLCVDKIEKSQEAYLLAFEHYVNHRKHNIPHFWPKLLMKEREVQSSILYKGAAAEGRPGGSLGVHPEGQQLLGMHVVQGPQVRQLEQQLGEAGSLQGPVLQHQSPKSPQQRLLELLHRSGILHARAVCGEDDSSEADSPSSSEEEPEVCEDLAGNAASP
In short: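 GST-TRα LBD 2.5 nM, BSA 0.10%, + cpd; then FITC-SRC-2 peptide 200 nM + Tb-anti-GST Ab 2 nM. TR-FRET ratio 520/495 nm. Norm: DMSO = 0%, T3 = 100%.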

[2] = TOX21_TRB_BLA_Antagonist_Followup_viability: Viability Assessment in the Tox21 Thyroid Hormone Receptor beta Antagonism Beta-lactamase (BLA) Follow-Up Assay (AID 2283961)
In short: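 Viability read as CellTiter-Glo ATP luminescence (loss of signal = cytotoxicity) in the same plates as the TRβ-bla readout. TRβ-LBD/GAL4 UAS-bla HEK293T cells were exposed to compounds, 11 concentrations in triplicate, for 18 h at 37C/5% CO2.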

THRB (gene 7068) [3] = target: THRB (gene 7068) (UniProt P10828); experiment: TOX21_TRB_COA_Antagonist_Followup_ratio: Tox21 Thyroid Hormone Receptor beta Antagonism through Coactivator Recruitment Follow-Up Assay, Ratio (AID 2283967)
Chain of THRB (gene 7068) (P10828 whole entry, looked up, the tested form may be a part): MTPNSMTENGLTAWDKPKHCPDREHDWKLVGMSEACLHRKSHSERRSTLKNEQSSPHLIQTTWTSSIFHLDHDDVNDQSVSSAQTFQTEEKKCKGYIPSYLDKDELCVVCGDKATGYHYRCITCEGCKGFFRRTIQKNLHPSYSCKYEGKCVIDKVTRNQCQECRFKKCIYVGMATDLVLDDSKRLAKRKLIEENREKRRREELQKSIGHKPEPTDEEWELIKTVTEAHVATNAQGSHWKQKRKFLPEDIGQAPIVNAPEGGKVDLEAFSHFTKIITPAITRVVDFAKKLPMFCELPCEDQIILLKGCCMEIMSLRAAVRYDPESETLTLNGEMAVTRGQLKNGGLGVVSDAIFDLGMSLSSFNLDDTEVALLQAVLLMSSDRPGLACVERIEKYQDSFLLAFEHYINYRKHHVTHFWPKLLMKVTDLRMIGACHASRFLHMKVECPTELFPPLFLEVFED
In short: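 Coactivator (SRC-2) recruitment to purified GST-TRβ ligand-binding domain is monitored by terbium-to-fluorescein energy transfer, emission ratio 520:495 nm. DMSO wells define 0% and T3 wells 100% activity.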

THRB (gene 7068) [4] = target: THRB (gene 7068) (UniProt P10828); experiment: TOX21_TRB_BLA_Antagonist_Followup_ratio: Tox21 Thyroid Hormone Receptor beta Antagonism Beta-lactamase (BLA) Follow-Up Assay, Ratio (AID 2283958)
In short: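 Cells were plated and allowed to attach for 5 h, then dosed with compounds in DMSO at 11 concentrations for 18 h at 37C. Beta-lactamase reporter activity was measured via CCF4-AM FRET as the 460:530 nm ratio.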

[5] = target: Retinoic acid receptor RXR-alpha (Homo sapiens) (UniProt P19793); experiment: TOX21_TR_RXR_BLA_Antagonist_Followup_ratio: Tox21 Thyroid Hormone Receptor beta Retinoid X Receptor alpha (RXRa) Antagonism Beta-lactamase (BLA) Follow-Up Assay, Ratio (AID 2283972)
Chain of Retinoic acid receptor RXR-alpha (Homo sapiens) (P19793 whole entry, looked up, the tested form may be a part): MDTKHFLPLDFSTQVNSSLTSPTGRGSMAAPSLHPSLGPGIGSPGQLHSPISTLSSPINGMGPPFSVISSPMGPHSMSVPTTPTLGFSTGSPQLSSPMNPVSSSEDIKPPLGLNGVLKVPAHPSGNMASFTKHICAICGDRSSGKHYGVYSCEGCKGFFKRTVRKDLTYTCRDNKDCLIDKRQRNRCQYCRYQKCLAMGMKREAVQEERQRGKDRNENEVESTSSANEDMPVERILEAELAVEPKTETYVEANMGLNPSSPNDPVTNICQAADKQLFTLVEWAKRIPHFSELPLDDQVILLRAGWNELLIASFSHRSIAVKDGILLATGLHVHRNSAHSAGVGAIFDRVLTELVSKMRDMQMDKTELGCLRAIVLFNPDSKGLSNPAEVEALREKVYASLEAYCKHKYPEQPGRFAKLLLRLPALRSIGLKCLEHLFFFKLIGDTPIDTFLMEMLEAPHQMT
In short: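 Beta-lactamase reporter readout as cleaved/uncleaved substrate ratio (460:530 nm) after 2 h substrate loading at room temperature. GAL4-RXRa bla HEK293T cells were exposed 16 h at 37C to 11-point compound series; loss of signal scored against DMSO baseline.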

[6] = CCTE_Harrill_HTTr_Viability_DMEM_6hr: (Pilot) CCTE's 6-hour Cell Viability Assessment for the High-Throughput Transcriptomics (HTTr) Platform, in MCF-7 cells cultured in DMEM + 10% fetal bovine serum, Harrill Lab (AID 2283973; active = hit-call score of the fitted dose curve at least 0.9, where 1 is the maximum; inactive = score below 0.9)
In short: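 Propidium iodide uptake imaged by high-content analysis after six hours of chemical treatment in an eight-concentration series. Cells: MCF-7 grown in DMEM with 10% fetal bovine serum; DMSO as baseline.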

[7] = CCTE_Harrill_HTTr_Viability_DMEM_12hr: (Pilot) CCTE's 12-hour Cell Viability Assessment for the High-Throughput Transcriptomics (HTTr) Platform, in MCF-7 cells cultured in DMEM + 10% fetal bovine serum, Harrill Lab (AID 2283974; active = hit-call score of the fitted dose curve at least 0.9, where 1 is the maximum; inactive = score below 0.9)
In short: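 Propidium iodide dye exclusion imaged by high-content microscopy after 12 h chemical exposure (eight concentrations) of MCF-7 cells grown in DMEM plus 10% FBS; values fitted in both directions relative to DMSO.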

[8] = CCTE_Harrill_HTTr_Viability_DMEM_24hr: (Pilot) CCTE's 24-hour Cell Viability Assessment for the High-Throughput Transcriptomics (HTTr) Platform, in MCF-7 cells cultured in DMEM + 10% fetal bovine serum, Harrill Lab (AID 2283975; active = hit-call score of the fitted dose curve at least 0.9, where 1 is the maximum; inactive = score below 0.9)
In short: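 Pilot study: propidium iodide dye exclusion, imaged by high content microscopy, after 24 h compound exposure (eight concentrations) in MCF-7 cultured in DMEM + 10% fetal bovine serum; DMSO served as negative control and baseline.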

[9] = TOX21_TR_RXR_BLA_Agonist_Followup_viability: Viability Assessment in the Tox21 Thyroid Hormone Receptor beta Retinoid X Receptor alpha (RXRa) Agonism Beta-lactamase (BLA) Follow-Up Assay (AID 2283970)
In short: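 Viability counter-screen run alongside the RXRa bla follow-up: HEK293T reporter cells were treated for 16h at 37C in stripped-serum medium, then ATP was quantified by luciferase-coupled CellTiter-Glo. Decreased signal relative to DMSO marked cytotoxicity.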

Measured: AC50

O=c1cc(-c2ccccc2)oc2ccc3ccccc3c12
inactive: [1] | THRA (gene 7067) | [2] | THRB (gene 7068) [3]

Clc1ccc(Nc2nnc(Cc3ccncc3)c3ccccc23)cc1
inactive: [1] | THRA (gene 7067) | THRB (gene 7068) [4] | [5]

CCCCc1oc2ccccc2c1C(=O)c1cc(I)c(OCCN(CC)CC)c(I)c1
active: [7] 46.3 µM | [8] 73.9 µM
inactive: [6]

CC(C)c1c(C(=O)Nc2ccccc2)c(-c2ccccc2)c(-c2ccc(F)cc2)n1CC[C@@H](O)C[C@@H](O)CC(=O)O
inactive: THRA (gene 7067) | THRB (gene 7068) [4] | [2] | THRB (gene 7068) [3] | [5]

Nc1cc(Cl)c(-c2cc(Cl)c(N)cc2Cl)cc1Cl
inactive: THRA (gene 7067) | THRB (gene 7068) [3]
active: [1] 58.1 µM | THRB (gene 7068) [4] 6.14 µM | [2] 60.1 µM | [5] 24.6 µM

C=C(c1ccc(C(=O)O)cc1)c1cc2c(cc1C)C(C)(C)CCC2(C)C
inactive: [9]

Nc1ccn([C@@H]2O[C@H](CO)[C@@H](O)C2O)c(=O)n1 (stereo partly drawn)
inactive: [1] | THRA (gene 7067) | THRB (gene 7068) [4] | [2] | THRB (gene 7068) [3] | [5]

COc1ccccc1NC(=O)c1cc2ccccc2cc1O
active: [1] 27.2 µM | THRB (gene 7068) [4] 38.3 µM | [2] 28.3 µM | [5] 22 µM
